Screening results: PubChem BioAssay, several laboratories
Compounds with a hit are over-represented: about 3.8% of the library has one in this group of screens.
Gli-Sufu block: antagonists of Gli-Sufu signaling; inhibition, % at 5 µM; AID 588413; Sufu-KO-LIGHT fibroblasts, Gli luciferase reporter luminescence; 340,000 compounds, 0.74% hits;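 active = inhibition above about 55%, limit read from the data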
697 NFkB inh: inhibitors of the PMA/ionomycin-induced NF-kB reporter in 697 B cells | 697 B-cell NF-kB luciferase reporter, 16 h | inhibition, % at 4 µM | 330,000 compounds, 0.33% hits; in the data active = inhibition above about 35%
Jurkat NFkB inh: lowers PMA/ionomycin-induced NF-kB signal in Jurkat cells; AID 435003; PMA/ionomycin-induced NF-kB luciferase reporter, luminescence; inhibition, % at 4 µM; 330,000 compounds, 0.53% hits; in the data active = inhibition above about 50%
Mdm2-MdmX inh: human Mdm2/MdmX binding inhibition; inhibition, % at 8 µM; 330,000 compounds, 3% hits; SaOS-2 split-luciferase Mdm2/MdmX complementation, luminescence;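 active = inhibition of at least 50% at 8 µM in the primary screen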
Target sequence (O15151 whole entry, looked up): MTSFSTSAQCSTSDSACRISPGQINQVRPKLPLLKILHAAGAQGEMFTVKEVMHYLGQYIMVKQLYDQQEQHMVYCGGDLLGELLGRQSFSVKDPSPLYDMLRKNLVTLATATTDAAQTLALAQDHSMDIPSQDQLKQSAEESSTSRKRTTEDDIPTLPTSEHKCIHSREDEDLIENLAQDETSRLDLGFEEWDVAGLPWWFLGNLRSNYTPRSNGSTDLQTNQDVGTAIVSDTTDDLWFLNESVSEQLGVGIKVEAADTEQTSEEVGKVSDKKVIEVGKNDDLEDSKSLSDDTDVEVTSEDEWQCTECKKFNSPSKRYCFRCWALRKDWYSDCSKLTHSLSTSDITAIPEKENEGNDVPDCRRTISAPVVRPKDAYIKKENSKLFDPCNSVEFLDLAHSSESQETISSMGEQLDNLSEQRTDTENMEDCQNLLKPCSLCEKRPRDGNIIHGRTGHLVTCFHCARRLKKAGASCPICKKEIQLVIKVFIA
Target sequence (Q00987 whole entry, looked up): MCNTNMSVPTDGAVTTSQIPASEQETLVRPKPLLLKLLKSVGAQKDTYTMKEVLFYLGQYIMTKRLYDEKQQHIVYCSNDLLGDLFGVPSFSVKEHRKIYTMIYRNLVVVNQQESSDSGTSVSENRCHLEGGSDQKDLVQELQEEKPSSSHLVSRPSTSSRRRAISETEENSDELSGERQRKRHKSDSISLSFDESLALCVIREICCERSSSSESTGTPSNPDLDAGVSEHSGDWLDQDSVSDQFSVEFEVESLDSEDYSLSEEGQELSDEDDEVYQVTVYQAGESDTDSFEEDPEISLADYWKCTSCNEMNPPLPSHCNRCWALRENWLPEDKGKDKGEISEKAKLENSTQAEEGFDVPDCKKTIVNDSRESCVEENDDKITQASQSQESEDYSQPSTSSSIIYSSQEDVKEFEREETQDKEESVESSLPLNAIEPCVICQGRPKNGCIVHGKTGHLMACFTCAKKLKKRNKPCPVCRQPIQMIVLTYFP
Shn3 3UTR inh: inhibitors of Schnurri-3 3'UTR reporter in osteoblasts; 360,000 compounds, 0.52% hits; inhibition, % at 12.5 µM; Clone20 osteoblast Shn3 3'UTR firefly luciferase, 24 h; AID 588674;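 active = mean inhibition of at least 75% with every replicate also reaching 75%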
Jurkat NFkB conf: inhibitors of the PMA/ionomycin-induced NF-kB reporter in Jurkat cells, retest; shares compounds with Jurkat NFkB inh; Jurkat NF-kB luciferase, 16 h; inhibition, % at 4 µM; 2,700 compounds, 27% hits;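 active = inhibition reaching about 45% at 4 µM in either replicate, limit read from the data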
697 NFkB conf: inhibitors of the PMA/ionomycin-induced NF-kB reporter in 697 B cells, retest; 2,000 compounds, 35% hits; shares compounds with 697 NFkB inh; inhibition, % at 4 µM; AID 449746; 697 B-cell NF-kB luciferase, 16 h; in the data active = inhibition mostly above about 28%, no sharp cut-off; inactive = mostly below about 22%
Mdm2 MdmX conf: human Mdm2/MdmX binding inhibition, confirmed | luminescent assay | inhibition, % at 8 µM | shares compounds with Mdm2-MdmX inh | 10,000 compounds, 55% hits; in the data active = inhibition above about 40%
FLuc counter: counter-screen for Mdm2/MdmX inhibitors: full-length luciferase. shares compounds with Mdm2-MdmX inh. SaOS-2 full-length luciferase counterscreen, luminescence. inhibition, % at 8 µM. 6,200 compounds, 77% hits. AID 504607;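 active = mean inhibition at 8 µM reaching about 37%, which flags the compound as non-specific, limit read from the data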;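 also: p53-null SaOS-2 cells with luciferase driven by a doxycycline-inducible promoter; compound on cells about two nights before reading with doxycycline added after day one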
Of the large screens only hits and unclear results are named; the others gave an inactive call (follow-up assays come after a bar, where shown).

C[C@@H]1O[C@@H](O[C@H]2C[C@@H](O)[C@]3(CO)[C@@H]4C(CC[C@]3(O)C2)[C@@]2(O)CC[C@H](C3COC(=O)C3)[C@@]2(C)C[C@H]4O)[C@H](O)[C@H](O)[C@H]1O (stereo not given in full)	Jurkat NFkB inh 95, Mdm2-MdmX inh 68 | Jurkat NFkB conf 67 | 697 NFkB conf inactive | Mdm2 MdmX conf 70 | FLuc counter inactive
C=C1C(C)C2C(Cc3ccccc3)NC(=O)C23C(OC(C)=O)C=CC(C)(O)CC(C)CC=CC3C1O (stereo not given)	none (no result: 697 NFkB inh, Jurkat NFkB inh, Mdm2-MdmX inh)
Cc1nc2c(=O)n(C)c(=O)nc-2n(C)n1	Gli-Sufu block 76, Jurkat NFkB inh 56, Mdm2-MdmX inh 74, Shn3 3UTR inh 98 | Jurkat NFkB conf 100 | Mdm2 MdmX conf 58 | FLuc counter inactive
O=C(Nc1cccc(C(F)(F)F)c1)OC1CN2CCC1CC2 (stereo not given)	none
CC(Cc1ccccc1)/[N+]([O-])=C\c1ccc(C(F)(F)F)cc1 (stereo not given)	none
C=C1C(=O)O[C@H]2C[C@@H](C)[C@@H]3C=CC(=O)[C@@]3(C)C[C@H]12	Gli-Sufu block 61, Jurkat NFkB inh 88, Mdm2-MdmX inh 100 (no result: Shn3 3UTR inh) | Jurkat NFkB conf 63 | 697 NFkB conf inactive | Mdm2 MdmX conf 96 | FLuc counter 53
C[C@]12CC[C@H](O)C[C@H]1CC[C@@H]1[C@@H]2C[C@@H](O)[C@]2(C)[C@@H](C3=CC(=O)OC3)CC[C@]12O	Jurkat NFkB inh 98, Mdm2-MdmX inh 73 | Jurkat NFkB conf 74 | 697 NFkB conf inactive | Mdm2 MdmX conf 73 | FLuc counter inactive
COc1cc(C2c3cc4c(cc3CC3COC(=O)C32)OCO4)cc(OC)c1OC (stereo not given)	Jurkat NFkB inh 53, Mdm2-MdmX inh 61 | Jurkat NFkB conf 49 | Mdm2 MdmX conf 54 | FLuc counter 98
Cc1ccc(C[n+]2c(-c3ccc(C)cc3)cc(-c3ccc(C)cc3)cc2-c2ccc(C)cc2)cc1	Gli-Sufu block 90, Jurkat NFkB inh 99, Mdm2-MdmX inh 100, Shn3 3UTR inh 92 | Jurkat NFkB conf 67 | Mdm2 MdmX conf 98 | FLuc counter inactive
COc1ccc(NC2Oc3cc4c(cc3C(c3cc(OC)c(OC)c(OC)c3)C2C)OCO4)cc1 (stereo not given)	none (no result: 697 NFkB inh, Jurkat NFkB inh, Mdm2-MdmX inh)
CCCC[C@@H](C)C[C@@H](C)C(=O)N(C)[C@@H](CC(C)C)C(=O)N[C@H](C(=O)N(C)[C@H](C(=O)N1C[C@@H](O)C[C@H]1C(=O)N1C(=O)C=C[C@@H]1C)C(C)C)C(C)OC(C)=O (stereo not given in full)	Jurkat NFkB inh 91, Mdm2-MdmX inh 95 | Jurkat NFkB conf 93 | Mdm2 MdmX conf 97 | FLuc counter 55
CCOP(=O)(OCC)C1(O)C(=O)Nc2ccc(Br)cc21 (stereo not given)	none
C[C@H]1CCC[C@H](O)CCCCCc2cc(O)cc(O)c2C(=O)O1	none
C[C@H]1CCC/C=C/C2C[C@H](O)CC2[C@H](O)/C=C/C(=O)O1 (stereo not given in full)	Gli-Sufu block 87, 697 NFkB inh 71, Jurkat NFkB inh 98, Mdm2-MdmX inh 100, Shn3 3UTR inh 94 | Jurkat NFkB conf inactive | 697 NFkB conf 81 | Mdm2 MdmX conf 99 | FLuc counter 51
CCOC(=O)C(O)(c1ccc(N(C)C(=O)COc2ccccc2)cc1)C(F)(F)F (stereo not given)	none
C=C1C(=O)O[C@@H]2C[C@@H](C)[C@@H]3C=CC(=O)[C@@]3(C)[C@@H](OC(=O)CC(=O)O[C@H]3[C@@H]4C(=C)C(=O)O[C@@H]4C[C@@H](C)[C@@H]4C=CC(=O)[C@]43C)[C@H]12	Gli-Sufu block 93, 697 NFkB inh 104, Jurkat NFkB inh 93, Mdm2-MdmX inh 97, Shn3 3UTR inh 96 | Jurkat NFkB conf 100 | 697 NFkB conf 101 | Mdm2 MdmX conf 100 | FLuc counter inactive
CC(C)c1oc(=O)cc2c1[C@@H](O)[C@H]1OC(=O)[C@@]3(C)CC[C@@H](O)[C@@]2(C)C13 (stereo not given in full)	Jurkat NFkB inh 72, Mdm2-MdmX inh 63 | Jurkat NFkB conf 60 | Mdm2 MdmX conf 61 | FLuc counter 65
COc1ccc(-[n+]2c(-c3ccccc3)cc(-c3ccc(C)cc3)cc2-c2ccccc2)cc1	Gli-Sufu block 91, Jurkat NFkB inh 66, Mdm2-MdmX inh 80 | Jurkat NFkB conf inactive | Mdm2 MdmX conf 91 | FLuc counter 49
C[C@]12CC[C@H](O)C[C@H]1CC[C@@H]1[C@@H]2CC[C@]2(C)[C@@H](C3=CC(=O)OC3)CC[C@]12O	Jurkat NFkB inh 101, Mdm2-MdmX inh 75 | Jurkat NFkB conf 91 | Mdm2 MdmX conf 73 | FLuc counter 53
COC(=O)C1=C(c2cccc(C#N)c2)C[C@@H]2CC[C@H]1N2C(=O)NCCOc1ccccc1Cl	none
Cc1cc(C=O)c(C)n1C(C)C	none
CC1(C)C[C@H]2C=C(C=O)[C@]3(C=O)C[C@]3(C)[C@H]2C1	Jurkat NFkB inh 94, Mdm2-MdmX inh 100, Shn3 3UTR inh 97 | Jurkat NFkB conf 52 | Mdm2 MdmX conf 100 | FLuc counter inactive
CC1CCN(CCc2nc3ccccc3[nH]2)CC1	none
CN(C)C(=O)O/N=C(\N)COc1ccc(C(C)(C)C)cc1	Jurkat NFkB inh 60, Mdm2-MdmX inh 98 | Jurkat NFkB conf inactive | Mdm2 MdmX conf 96 | FLuc counter 57
CC1CCC/C=C/C2CC(O)CC2C(O)/C=C/C(=O)O1 (stereo not given)	Gli-Sufu block 88, 697 NFkB inh 69, Jurkat NFkB inh 97, Mdm2-MdmX inh 96 | Jurkat NFkB conf inactive | 697 NFkB conf 80 | Mdm2 MdmX conf 100 | FLuc counter 52
CC(C)c1oc(=O)cc2c1[C@@H](O)[C@H]1OC(=O)[C@@]3(C)C[C@@H](O)[C@@H](O)[C@@]2(C)C13 (stereo not given in full)	Jurkat NFkB inh 90, Mdm2-MdmX inh 81 | Jurkat NFkB conf 90 | 697 NFkB conf inactive | Mdm2 MdmX conf 58 | FLuc counter inactive
COc1ccc(-c2nc3ccccc3c(=O)n2-c2ccc(OC)cc2)cc1	none
CCNc1cc(N2CCN(C)CC2)ccc1[N+](=O)[O-]	none
